PubChem BioAssay (Tox21)
A number with no mark means an inactive call. Results filed as inconclusive are left out. A call without a number means that no potency is given here. Calls of active or inactive are those of the source. Calls follow the shape of the dose curve; as a rule, active = well fitted curve in the direction sought with a large enough effect in the repeat runs; inconclusive = weak or mixed curves; inactive = no such curve, though single readings can be large; an effect the other way counts as inactive or inconclusive.

How the values were obtained:
[1] = A CellTox Green Cytotoxicity Assay to monitor cytotoxicity in HepG2 cells - 0 hour (AID 1224882); settings: CellTox Green fluorescence; series mostly up to 76.8 µM; also: nearly all actives have a fitted effect of over 35% in size
Method in brief: (§1)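 HepG2, 600 cells/well premixed w/ CellTox Green; 5 h settle, 37 C/5% CO2; pintool cpd add (DMSO); 37 C, 40 h; fluorescence read at 0, 8, 16, 24, 32, 40 h.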

[2] = A CellTox Green Cytotoxicity Assay to monitor cytotoxicity in HepG2 cells - 32 hour (AID 1224883); settings: CellTox Green fluorescence; series mostly up to 76.8 µM; also: nearly all actives have a fitted effect of over 50% in size; also: potency is read from the fitted curve at half-maximal effect
Method in brief: as §1

[3] = A CellTox Green Cytotoxicity Assay to monitor cytotoxicity in HEK293 cells - 8 hour (AID 1224884); settings: CellTox Green fluorescence; series mostly up to 76.8 µM; also: nearly all actives have a fitted effect of over 35% in size; also: potency is read from the fitted curve at half-maximal effect
Method in brief: (§2)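 Read-out: fluorescence of a cell-impermeant cyanine dye staining DNA of dead cells, proportional to cytotoxicity. HEK293, 600 cells/well with reagent, compound (23 nL DMSO) added after 5 h; reads at 0, 8, 16, 24, 32, 40 h.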

[4] = qHTS RealTime-Glo MT Cell Viability Assay in HepG2 cells - 16 hour (AID 1224885); settings: RealTime-Glo luminescence; series mostly up to 76.8 µM; also: nearly all actives have a fitted effect of over 50% in size; also: potency is read from the fitted curve at half-maximal effect
Method in brief: (§3)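 Luminescence read-out: viable HepG2 cells reduce a prosubstrate to a NanoLuc substrate, giving a signal proportional to live cell number. Reads taken at 0, 8, 16, 24, 32 and 40 h of compound exposure at 37 C.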

[5] = qHTS RealTime-Glo MT Cell Viability Assay in HEK293 cells - 24 hour (AID 1224886); settings: RealTime-Glo luminescence; series mostly up to 76.8 µM; also: nearly all actives have a fitted effect of over 50% in size; also: potency is read from the fitted curve at half-maximal effect; as to activity change, negative = cytotoxicity: top concentration of the series differs between compounds
Method in brief: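 Nonlytic real-time viability readout: viable cells convert prosubstrate to NanoLuc substrate, giving luminescence proportional to live cell number. HEK293, 600 cells/well, compound added after 5 h, continuous culture at 37 C.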

[6] = qHTS RealTime-Glo MT Cell Viability Assay in HEK293 cells - 8 hour (AID 1224887); settings: RealTime-Glo luminescence; series mostly up to 76.8 µM; also: top concentration of the series differs between compounds; nearly all actives have a fitted effect of over 50% in size
Method in brief: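 Luminescence readout at each listed time point; HEK293, 600 cells/well, RealTime-Glo MT reagent added with cells; compounds pinned (23 nL in DMSO) after 5 h at 37 C; continuous culture at 37 C.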

[7] = qHTS RealTime-Glo MT Cell Viability Assay in HepG2 cells - 0 hour (AID 1224889); settings: RealTime-Glo luminescence; series mostly up to 76.8 µM; also: nearly all actives have a fitted effect of over 50% in size; also: potency is read from the fitted curve at half-maximal effect
Method in brief: as §3

[8] = A CellTox Green Cytotoxicity Assay to monitor cytotoxicity in HepG2 cells - 8 hour (AID 1224890); settings: CellTox Green fluorescence; series mostly up to 76.8 µM; also: nearly all actives have a fitted effect of over 45% in size; also: potency is read from the fitted curve at half-maximal effect
Method in brief: as §1

[9] = qHTS assay to identify small molecule antagonists of the estrogen receptor alpha (ER-alpha) signaling pathway using the BG1 cell line in the presence of 0.1 nM 17-beta-estradiol - cell viability counter screen (AID 1259241); settings: VM7Luc4E2 (BG1) viability, CellTiter-Fluor protease, 22 h, 0.1 nM estradiol agonist added; series mostly up to 92.4 µM; also: nearly all actives have a fitted effect of over 40% in size
Method in brief: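 VM7Luc4E2, 4,000 cells/well, phenol red-free medium + 10% charcoal-stripped FBS; 24 hr plating; cpd + 0.1 nM E2 final, 22 hr 37C/5% CO2; CellTiter-Fluor 30 min, fluorescence.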

[10] = A CellTox Green Cytotoxicity Assay to monitor cytotoxicity in HEK293 cells - 16 hour (AID 1224888); settings: CellTox Green fluorescence; series mostly up to 76.8 µM; also: nearly all actives have a fitted effect of over 35% in size; also: potency is read from the fitted curve at half-maximal effect
Method in brief: as §2

O=C(O)CNCC(=O)O
cytotoxicity [1]: -10.6% [at 6.97 µM] | cytotoxicity increase [2]: -4.58% [at 6.97 µM] | cytotoxicity increase [3]: -1.38% [at 6.97 µM] | activity change, negative = cytotoxic [4]: -0.86% [at 6.97 µM] | activity change, negative = cytotoxicity [5]: -8.06% [at 6.97 µM] | activity change, negative = cytotoxicity [6]: -7.77% [at 6.97 µM] | activity change, negative = cytotoxicity [7]: -5.44% [at 6.97 µM] | cytotoxicity increase [8]: 3.91% [at 6.97 µM] | activity change, negative = cytotoxicity [9]: 0.833% [at 8.39 µM]

CCCCO
Potency [1]: inactive | Potency [2]: inactive | Potency [3]: inactive | Potency [4]: inactive | Potency [5]: inactive | Potency [6]: inactive | Potency [7]: inactive | Potency [8]: inactive | Potency [9]: inactive

Cc1cc(C(=O)O)ccc1[N+](=O)[O-]
Potency [1]: inactive | Potency [2]: inactive | Potency [3]: inactive | Potency [4]: inactive | Potency [5]: inactive | Potency [6]: inactive | Potency [10]: inactive | Potency [7]: inactive | Potency [9]: inactive

CCCCC
Potency [1]: inactive | Potency [2]: inactive | Potency [3]: inactive | Potency [4]: inactive | Potency [5]: inactive | Potency [6]: inactive | Potency [7]: inactive | Potency [8]: inactive | Potency [9]: inactive

O=C(O)c1ccco1
Potency [1]: inactive | Potency [2]: inactive | Potency [3]: inactive | Potency [4]: inactive | Potency [5]: inactive | Potency [6]: inactive | Potency [7]: inactive | Potency [8]: inactive | Potency [9]: inactive

CCCCCCCCCCCc1ccccc1
Potency [1]: inactive | Potency [2]: inactive | Potency [3]: inactive | Potency [4]: inactive | Potency [5]: inactive | Potency [6]: inactive | Potency [7]: inactive | Potency [8]: inactive | Potency [9]: inactive

Cc1ccc(C(C)OC(=O)C2(C)CCC(C(=O)O)C2(C)C)cc1 (stereo unspecified)
Potency [1]: inactive | Potency [2]: inactive | Potency [3]: inactive | Potency [4]: inactive | Potency [5]: inactive | Potency [6]: inactive | Potency [7]: inactive | Potency [8]: inactive | Potency [9]: inactive

CCCCc1ncc(/C=C(\Cc2cccs2)C(=O)O)n1Cc1ccc(C(=O)O)cc1
Potency [1]: inactive | Potency [2]: inactive | Potency [3]: inactive | Potency [4]: inactive | Potency [5]: inactive | Potency [6]: inactive | Potency [10]: inactive | Potency [7]: inactive | Potency [8]: inactive | Potency [9]: inactive

C#Cc1cccc(Nc2ncnc3cc(OCCOC)c(OCCOC)cc23)c1
Potency [1]: inactive | Potency [2]: inactive | Potency [3]: inactive | Potency [4]: inactive | Potency [5]: inactive | Potency [6]: inactive | Potency [7]: inactive | Potency [8]: inactive

CCCCC(=O)OCC(=O)[C@H]1[C@H](C)C[C@H]2[C@@H]3C[C@H](F)C4=CC(=O)C=C[C@]4(C)[C@@]3(F)[C@@H](O)C[C@@]21C
Potency [1]: inactive | Potency [2]: inactive | Potency [3]: inactive | Potency [4]: inactive | Potency [5]: inactive | Potency [6]: inactive | Potency [7]: 0.952 µM (active) | Potency [9]: inactive

CCCCC1=NC2(CCCC2)C(=O)N1Cc1ccc(-c2ccccc2-c2nn[nH]n2)cc1
Potency [1]: inactive | Potency [2]: inactive | Potency [3]: inactive | Potency [4]: inactive | Potency [5]: inactive | Potency [6]: inactive | Potency [7]: inactive | Potency [8]: inactive

CN1C[C@H]2c3ccccc3Oc3ccc(Cl)cc3[C@@H]2C1
Potency [1]: inactive | Potency [2]: 26.8 µM (active) | Potency [3]: inactive | Potency [4]: inactive | Potency [5]: inactive | Potency [6]: inactive | Potency [8]: inactive

CN(Cc1ccc(C(C)(C)C)cc1)Cc1cccc2ccccc12
Potency [1]: inactive | Potency [2]: inactive | Potency [3]: inactive | Potency [4]: inactive | Potency [5]: inactive | Potency [6]: inactive | Potency [7]: inactive | Potency [9]: inactive

COc1cccc(N(C)C(=S)Oc2ccc3c(c2)CCCC3)n1
Potency [1]: inactive | Potency [2]: inactive | Potency [3]: inactive | Potency [4]: inactive | Potency [5]: inactive | Potency [6]: inactive | Potency [7]: inactive | Potency [8]: inactive | Potency [9]: inactive

CC(C)Cc1ccc(C(C)C(=O)OCc2ccccn2)cc1 (stereo unspecified)
Potency [1]: inactive | Potency [2]: inactive | Potency [3]: inactive | Potency [4]: inactive | Potency [10]: inactive | Potency [7]: inactive | Potency [8]: inactive

COc1cc(Cl)ccc1Oc1ccc(Cl)cc1Cl
Potency [1]: inactive | Potency [2]: inactive | Potency [3]: inactive | Potency [4]: inactive | Potency [6]: inactive | Potency [10]: inactive | Potency [7]: inactive | Potency [8]: inactive | Potency [9]: inactive

Clc1ccc2c(c1)CCc1cccnc1C2=C1CCNCC1
Potency [1]: inactive | Potency [2]: 23.9 µM (active) | Potency [3]: inactive | Potency [4]: inactive | Potency [6]: inactive | Potency [10]: inactive | Potency [7]: inactive | Potency [8]: inactive | Potency [9]: inactive

C#CCN(C)CCCOc1ccc(Cl)cc1Cl
Potency [1]: inactive | Potency [2]: 19 µM (active) | Potency [3]: inactive | Potency [4]: inactive | Potency [5]: inactive | Potency [10]: inactive | Potency [7]: inactive | Potency [8]: inactive | Potency [9]: inactive

CCCCc1nc2cccnc2n1Cc1ccc(-c2ccccc2-c2nnn[nH]2)cc1
Potency [1]: inactive | Potency [2]: inactive | Potency [3]: inactive | Potency [4]: inactive | Potency [10]: inactive | Potency [7]: 24.5 µM (active) | Potency [8]: inactive

CCCCC/C=C\C/C=C\CCCCCCCC(=O)NC(C)c1ccccc1 (stereo unspecified)
Potency [1]: inactive | Potency [2]: inactive | Potency [3]: inactive | Potency [4]: inactive | Potency [5]: inactive | Potency [7]: inactive | Potency [9]: inactive

CO[C@@H]1[C@H](OC(=O)/C=C/C=C/C=C/C=C/C(=O)O)CC[C@]2(CO2)[C@H]1[C@@]1(C)O[C@@H]1CC=C(C)C
Potency [1]: inactive | Potency [2]: inactive | Potency [3]: inactive | Potency [4]: inactive | Potency [6]: inactive | Potency [10]: inactive | Potency [7]: inactive | Potency [8]: inactive

COc1cc(Cl)c(OC)cc1N
Potency [1]: inactive | Potency [2]: inactive | Potency [3]: inactive | Potency [4]: inactive | Potency [5]: inactive | Potency [7]: inactive | Potency [8]: inactive | Potency [9]: inactive

CCCCCCCCCCO[C@@H]1O[C@H](CO)[C@@H](O)[C@H](O)[C@H]1O
Potency [1]: inactive | Potency [2]: inactive | Potency [3]: inactive | Potency [4]: inactive | Potency [6]: inactive | Potency [10]: inactive | Potency [7]: inactive | Potency [8]: inactive | Potency [9]: inactive

COc1cc2nc(N3CCN(C(=O)C4COc5ccccc5O4)CC3)nc(N)c2cc1OC (stereo unspecified)
Potency [1]: inactive | Potency [2]: 23.9 µM (active) | Potency [3]: inactive | Potency [4]: inactive | Potency [5]: 21.3 µM (active) | Potency [10]: inactive | Potency [7]: 10.7 µM (active) | Potency [8]: inactive

CC[N+](C)(CC)CCOC(=O)C(O)(c1ccccc1)C1CCCCC1 (stereo unspecified)
Potency [1]: inactive | Potency [2]: inactive | Potency [3]: inactive | Potency [5]: inactive | Potency [6]: inactive | Potency [10]: inactive | Potency [7]: inactive

CC(C)(O)c1ccc(CNC(=O)c2cccnc2Oc2ccc(F)cc2)cc1
Potency [1]: inactive | Potency [2]: inactive | Potency [3]: inactive | Potency [4]: inactive | Potency [6]: inactive | Potency [10]: inactive | Potency [7]: inactive | Potency [8]: inactive | Potency [9]: inactive

CC1=CC=C(C(C)C)CC1
Potency [1]: inactive | Potency [2]: inactive | Potency [3]: inactive | Potency [5]: inactive | Potency [6]: inactive | Potency [10]: inactive | Potency [7]: inactive | Potency [8]: inactive

Cc1ccc(C(=O)Oc2ccc(C(O)CNC(C)(C)C)cc2OC(=O)c2ccc(C)cc2)cc1 (stereo unspecified)
Potency [1]: inactive | Potency [2]: 19 µM (active) | Potency [3]: 23.9 µM (active) | Potency [4]: 21.3 µM (active) | Potency [10]: 26.8 µM (active) | Potency [7]: inactive | Potency [8]: 23.9 µM (active)

Cc1cccc(Nc2ccccc2)c1
Potency [1]: inactive | Potency [2]: 38.9 µM (active) | Potency [3]: inactive | Potency [4]: inactive | Potency [5]: inactive | Potency [10]: inactive | Potency [7]: inactive | Potency [9]: inactive
